# Measured values as given in PubChem BioAssay (NCI).
# About 79,000 compounds went through this panel and 15% of them were active in at least one assay; those are over-represented in the sample as a whole. Values without a mark were called inactive. Activity calls are given as the source filed them. Rule as the data show it: active = growth inhibition above about 70%; inactive = the rest.
# How the values were obtained:
# [1] = NCI Yeast Anticancer Drug Screen. Data for the rad52 strain (AID 147);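 also: 0% = growth of vehicle-treated control cultures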; settings: S. cerevisiae rad52 mutant growth inhibition, active compounds read high
# In short: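 Growth of repair-deficient yeast cells was compared between compound-treated and vehicle-treated cultures to give percent inhibition.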
# [2] = NCI Yeast Anticancer Drug Screen. Data for the wt1 strain (AID 149);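 also: 0% = growth of vehicle-treated wt1 cultures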; settings: S. cerevisiae wt1 strain (SPY 50644) growth inhibition, active compounds read high
# In short: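 Measured: growth of wt1 yeast under compound versus vehicle treatment, reported as inhibition.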
# [3] = NCI Yeast Anticancer Drug Screen. Data for the rad50EPP+ strain (AID 151);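 also: 0% = growth of vehicle-treated control cultures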; settings: S. cerevisiae rad50 mutant strain, active compounds read high
# In short: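 Measured: growth inhibition of rad50EPP+ yeast. Reference: vehicle-treated controls. Screen uses strains with defined genetic alterations in DNA damage repair or cell cycle control.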
# [4] = NCI Yeast Anticancer Drug Screen. Data for the mgt1 strain (AID 153); settings: S. cerevisiae mgt1 mutant growth inhibition, active compounds read high
# In short: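 Compounds were applied to mgt1 mutant yeast, and growth was then compared against vehicle-treated control cultures to give percent inhibition.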
# [5] = NCI Yeast Anticancer Drug Screen. Data for the rad50 strain (AID 155);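 also: 0% = growth of vehicle-only cultures of the same strain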; settings: S. cerevisiae rad50 strain growth inhibition, active compounds read high
# In short: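 Growth of the mutant yeast was measured after compound exposure and referenced to vehicle-treated cultures.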
# [6] = NCI Yeast Anticancer Drug Screen. Data for the mec2-1 strain (AID 157); settings: S. cerevisiae mec2-1 strain, active compounds read high
# In short: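 Compounds were applied to mec2-1 yeast cells. Their growth was then compared with that of vehicle-treated cultures to give growth inhibition.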
# [7] = NCI Yeast Anticancer Drug Screen. Data for the rad14 strain (AID 159);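 also: 0% = growth of vehicle-treated control cultures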; settings: S. cerevisiae rad14 strain growth inhibition, active compounds read high
# In short: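 Here, inhibition of yeast growth was measured after compound exposure, using a strain with a genetic defect in DNA damage repair and vehicle-treated cultures as the reference.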
# [8] = NCI Yeast Anticancer Drug Screen. Data for the sgs1 mgt1 strain (AID 161);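 also: 0% = growth of cultures given vehicle only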; settings: S. cerevisiae sgs1 mgt1 strain, active compounds read high
# In short: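 Yeast cells carrying a defined DNA-repair defect were exposed to test compounds. Growth inhibition was measured relative to vehicle-treated controls.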
# [9] = NCI Yeast Anticancer Drug Screen. Data for the CLN2oe strain (AID 163);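 also: 0% = growth of vehicle-only control cultures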; settings: S. cerevisiae CLN2oe strain, active compounds read high
# In short: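 Cells of an engineered yeast line with disturbed cell-cycle regulation are treated with compound. Inhibition of growth is then calculated relative to the vehicle-treated reference.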
# [10] = NCI Yeast Anticancer Drug Screen. Data for the cln2 rad14 strain (AID 165);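 also: 0% = growth equal to vehicle treated cultures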; settings: S. cerevisiae cln2 rad14 strain, active compounds read high
# In short: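 Strain: cln2 rad14 yeast, altered in cell cycle control and DNA damage repair. Read-out: growth inhibition vs vehicle.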
# [11] = NCI Yeast Anticancer Drug Screen. Data for the bub3 strain (AID 167); settings: S. cerevisiae bub3 mutant strain, active compounds read high
# In short: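 Whole-cell yeast assay. The mutant strain was incubated with compounds, and growth inhibition was determined by comparison with vehicle-treated cells.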
# [12] = NCI Yeast Anticancer Drug Screen. Data for the wt2 strain (AID 169);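 also: 0% = growth of vehicle-treated yeast cultures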; settings: S. cerevisiae wt2 strain growth inhibition, active compounds read high
# In short: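 Growth of compound-treated yeast is measured and expressed as inhibition relative to vehicle-only controls.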
# [13] = NCI Yeast Anticancer Drug Screen. Data for the mlh1 strain (AID 171);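 also: 0% = growth of vehicle-treated control cultures of the same strain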; settings: S. cerevisiae mlh1 strain growth inhibition, active compounds read high
# In short: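 Test agents were incubated with yeast bearing a defined DNA damage repair or cell cycle control alteration; values are growth inhibition normalised to vehicle-treated cultures.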
# [14] = NCI Yeast Anticancer Drug Screen. Data for the sgs1 strain (AID 173);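 also: 0% = growth of vehicle-only control cultures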; settings: S. cerevisiae sgs1 mutant, active compounds read high
# In short: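 Strain with an altered DNA repair or cell cycle pathway exposed to compound. Growth then measured. Value = inhibition versus vehicle control.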
# [15] = NCI Yeast Anticancer Drug Screen. Data for the mlh1 rad18 strain (AID 175); settings: S. cerevisiae mlh1 rad18 strain growth inhibition, active compounds read high
# In short: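 A repair-deficient yeast strain is exposed to test compound, and growth is scored relative to vehicle-treated controls.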
# [16] = NCI Yeast Anticancer Drug Screen. Data for the rad18 strain (AID 177); settings: S. cerevisiae rad18 mutant growth inhibition, active compounds read high
# In short: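 DNA-repair-defective yeast; compound treatment; growth inhibition scored against vehicle.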
# [17] = at 5.0 µM (retest, dose inferred, filed as 0.5)
# [18] = at 50.0 µM (retest, dose inferred, filed as 5.0)
compound,measurement,setting,value
O=C(NCCCNCCCNC(=O)c1cc(-c2ccccc2)nc2ccccc12)c1cc(-c2ccccc2)nc2ccccc12,growth inhibition,[1]; at 1.2 µM,-4%
same,growth inhibition,[1]; at 3.7 µM,-2%
same,growth inhibition,[1]; at 11.0 µM,-4%
same,growth inhibition,[1]; at 33.0 µM,6%
same,growth inhibition,[1]; at 100.0 µM,11%
same,growth inhibition,[2]; at 1.2 µM,-1%
same,growth inhibition,[2]; at 3.7 µM,-1%
same,growth inhibition,[2]; at 11.0 µM,-3%
same,growth inhibition,[2]; at 33.0 µM,-2%
same,growth inhibition,[2]; at 100.0 µM,-5%
same,growth inhibition,[3]; at 1.2 µM,-1%
same,growth inhibition,[3]; at 3.7 µM,5%
same,growth inhibition,[3]; at 11.0 µM,14%
same,growth inhibition,[3]; at 33.0 µM,24%
same,growth inhibition,[3]; at 100.0 µM,19%
same,growth inhibition,[4]; at 1.2 µM,-2%
same,growth inhibition,[4]; at 3.7 µM,-1%
same,growth inhibition,[4]; at 11.0 µM,-3%
same,growth inhibition,[4]; at 33.0 µM,20%
same,growth inhibition,[4]; at 100.0 µM,61%
same,growth inhibition,[5]; at 1.2 µM,-3%
same,growth inhibition,[5]; at 3.7 µM,-2%
same,growth inhibition,[5]; [17],-13%
same,growth inhibition,[5]; at 11.0 µM,-4%
same,growth inhibition,[5]; at 33.0 µM,27%
same,growth inhibition,[5]; [18],54%
same,growth inhibition,[5]; at 50.0 µM,37.3%
same,growth inhibition,[5]; at 100.0 µM,51%
same,growth inhibition,[6]; at 1.2 µM,-2%
same,growth inhibition,[6]; at 3.7 µM,-4%
same,growth inhibition,[6]; [17],-11%
same,growth inhibition,[6]; at 11.0 µM,-5%
same,growth inhibition,[6]; at 33.0 µM,10%
same,growth inhibition,[6]; [18],19%
same,growth inhibition,[6]; at 50.0 µM,37.7%
same,growth inhibition,[6]; at 100.0 µM,47%
same,growth inhibition,[7]; at 1.2 µM,-1%
same,growth inhibition,[7]; at 3.7 µM,-1%
same,growth inhibition,[7]; at 11.0 µM,4%
same,growth inhibition,[7]; at 33.0 µM,58%
same,growth inhibition,[7]; at 100.0 µM,82% (active)
same,growth inhibition,[8]; [17],0%
same,growth inhibition,[8]; [18],-8%
same,growth inhibition,[8]; at 50.0 µM,56.2%
same,growth inhibition,[9]; at 1.2 µM,-3%
same,growth inhibition,[9]; at 3.7 µM,-1%
same,growth inhibition,[9]; at 11.0 µM,-4%
same,growth inhibition,[9]; at 33.0 µM,14%
same,growth inhibition,[9]; at 100.0 µM,24%
same,growth inhibition,[10]; [17],40%
same,growth inhibition,[10]; [18],42%
same,growth inhibition,[10]; at 50.0 µM,37.8%
same,growth inhibition,[11]; at 1.2 µM,-3%
same,growth inhibition,[11]; at 3.7 µM,-1%
same,growth inhibition,[11]; [17],3%
same,growth inhibition,[11]; at 11.0 µM,-1%
same,growth inhibition,[11]; at 33.0 µM,11%
same,growth inhibition,[11]; [18],58%
same,growth inhibition,[11]; at 50.0 µM,64.1%
same,growth inhibition,[11]; at 100.0 µM,44%
same,growth inhibition,[12]; at 1.2 µM,-3%
same,growth inhibition,[12]; at 3.7 µM,-4%
same,growth inhibition,[12]; at 11.0 µM,-4%
same,growth inhibition,[12]; at 33.0 µM,1%
same,growth inhibition,[12]; at 100.0 µM,11%
same,growth inhibition,[13]; at 1.2 µM,-4%
same,growth inhibition,[13]; at 3.7 µM,-1%
same,growth inhibition,[13]; at 11.0 µM,-1%
same,growth inhibition,[13]; at 33.0 µM,16%
same,growth inhibition,[13]; at 100.0 µM,46%
same,growth inhibition,[14]; at 1.2 µM,-3%
same,growth inhibition,[14]; at 3.7 µM,-2%
same,growth inhibition,[14]; at 11.0 µM,-1%
same,growth inhibition,[14]; at 33.0 µM,7%
same,growth inhibition,[14]; at 100.0 µM,11%
same,growth inhibition,[15]; [17],17%
same,growth inhibition,[15]; [18],78% (active)
same,growth inhibition,[15]; at 50.0 µM,89.4% (active)
same,growth inhibition,[16]; at 1.2 µM,-4%
same,growth inhibition,[16]; at 3.7 µM,-3%
same,growth inhibition,[16]; at 11.0 µM,-4%
same,growth inhibition,[16]; at 33.0 µM,13%
same,growth inhibition,[16]; at 100.0 µM,34%
OCC(Cn1cncn1)(c1ccc(F)cc1F)n1cncn1 (stereo unspecified),growth inhibition,[1]; at 1.2 µM,35%
same,growth inhibition,[1]; at 3.7 µM,57%
same,growth inhibition,[1]; at 11.0 µM,63%
same,growth inhibition,[1]; at 33.0 µM,66%
same,growth inhibition,[1]; at 100.0 µM,65%
same,growth inhibition,[2]; at 1.2 µM,13%
same,growth inhibition,[2]; at 3.7 µM,40%
same,growth inhibition,[2]; at 11.0 µM,45%
same,growth inhibition,[2]; at 33.0 µM,43%
same,growth inhibition,[2]; at 100.0 µM,42%
same,growth inhibition,[3]; at 1.2 µM,2%
same,growth inhibition,[3]; at 3.7 µM,28%
same,growth inhibition,[3]; at 11.0 µM,86% (active)
same,growth inhibition,[3]; at 33.0 µM,92% (active)
same,growth inhibition,[3]; at 100.0 µM,94% (active)
same,growth inhibition,[4]; at 1.2 µM,33%
same,growth inhibition,[4]; at 3.7 µM,62%
same,growth inhibition,[4]; at 11.0 µM,65%
same,growth inhibition,[4]; at 33.0 µM,66%
same,growth inhibition,[4]; at 100.0 µM,65%
same,growth inhibition,[5]; at 1.2 µM,34%
same,growth inhibition,[5]; at 3.7 µM,54%
same,growth inhibition,[5]; [17],55%
same,growth inhibition,[5]; at 11.0 µM,59%
same,growth inhibition,[5]; at 33.0 µM,59%
same,growth inhibition,[5]; [18],77% (active)
same,growth inhibition,[5]; at 50.0 µM,61.8%
same,growth inhibition,[5]; at 100.0 µM,60%
same,growth inhibition,[6]; at 1.2 µM,27%
same,growth inhibition,[6]; at 3.7 µM,45%
same,growth inhibition,[6]; [17],41%
same,growth inhibition,[6]; at 11.0 µM,53%
same,growth inhibition,[6]; at 33.0 µM,53%
same,growth inhibition,[6]; [18],61%
same,growth inhibition,[6]; at 50.0 µM,44.2%
same,growth inhibition,[6]; at 100.0 µM,52%
same,growth inhibition,[7]; at 1.2 µM,57%
same,growth inhibition,[7]; at 3.7 µM,74% (active)
same,growth inhibition,[7]; at 11.0 µM,83% (active)
same,growth inhibition,[7]; at 33.0 µM,76% (active)
same,growth inhibition,[7]; at 100.0 µM,74% (active)
same,growth inhibition,[8]; [17],67%
same,growth inhibition,[8]; [18],78% (active)
same,growth inhibition,[8]; at 50.0 µM,68.2%
same,growth inhibition,[9]; at 1.2 µM,29%
same,growth inhibition,[9]; at 3.7 µM,51%
same,growth inhibition,[9]; at 11.0 µM,62%
same,growth inhibition,[9]; at 33.0 µM,65%
same,growth inhibition,[9]; at 100.0 µM,68%
same,growth inhibition,[10]; [17],22%
same,growth inhibition,[10]; [18],81% (active)
same,growth inhibition,[10]; at 50.0 µM,63%
same,growth inhibition,[11]; at 1.2 µM,27%
same,growth inhibition,[11]; at 3.7 µM,54%
same,growth inhibition,[11]; [17],14%
same,growth inhibition,[11]; at 11.0 µM,69%
same,growth inhibition,[11]; at 33.0 µM,69%
same,growth inhibition,[11]; [18],84% (active)
same,growth inhibition,[11]; at 50.0 µM,71% (active)
same,growth inhibition,[11]; at 100.0 µM,66%
same,growth inhibition,[12]; at 1.2 µM,31%
same,growth inhibition,[12]; at 3.7 µM,57%
same,growth inhibition,[12]; at 11.0 µM,64%
same,growth inhibition,[12]; at 33.0 µM,61%
same,growth inhibition,[12]; at 100.0 µM,57%
same,growth inhibition,[13]; at 1.2 µM,22%
same,growth inhibition,[13]; at 3.7 µM,47%
same,growth inhibition,[13]; at 11.0 µM,53%
same,growth inhibition,[13]; at 33.0 µM,53%
same,growth inhibition,[13]; at 100.0 µM,50%
same,growth inhibition,[14]; at 1.2 µM,48%
same,growth inhibition,[14]; at 3.7 µM,67%
same,growth inhibition,[14]; at 11.0 µM,72% (active)
same,growth inhibition,[14]; at 33.0 µM,72% (active)
same,growth inhibition,[14]; at 100.0 µM,70% (active)
same,growth inhibition,[15]; [17],31%
same,growth inhibition,[15]; [18],86% (active)
same,growth inhibition,[15]; at 50.0 µM,57.5%
same,growth inhibition,[16]; at 1.2 µM,41%
same,growth inhibition,[16]; at 3.7 µM,60%
same,growth inhibition,[16]; at 11.0 µM,67%
same,growth inhibition,[16]; at 33.0 µM,65%
same,growth inhibition,[16]; at 100.0 µM,65%
